Source: the supplement of paper PMC12645437, “Orthogonal IMiD-Degron Pairs Induce Selective Protein Degradation in Cells” (ACS Chemical Biology, 2025)
Over roughly 8,300 sequences, “log2 fold change of degron read counts, EGFP-low vs EGFP+ sorted cells (limma voom), compound-induced degradation” has its median near -1.1; the highest 2% begin near 3.2. The list comes from a sample in which the highest values are over-represented; it also holds similar and randomly drawn sequences.

T1: CRBN, Q96SW2
T1 chain: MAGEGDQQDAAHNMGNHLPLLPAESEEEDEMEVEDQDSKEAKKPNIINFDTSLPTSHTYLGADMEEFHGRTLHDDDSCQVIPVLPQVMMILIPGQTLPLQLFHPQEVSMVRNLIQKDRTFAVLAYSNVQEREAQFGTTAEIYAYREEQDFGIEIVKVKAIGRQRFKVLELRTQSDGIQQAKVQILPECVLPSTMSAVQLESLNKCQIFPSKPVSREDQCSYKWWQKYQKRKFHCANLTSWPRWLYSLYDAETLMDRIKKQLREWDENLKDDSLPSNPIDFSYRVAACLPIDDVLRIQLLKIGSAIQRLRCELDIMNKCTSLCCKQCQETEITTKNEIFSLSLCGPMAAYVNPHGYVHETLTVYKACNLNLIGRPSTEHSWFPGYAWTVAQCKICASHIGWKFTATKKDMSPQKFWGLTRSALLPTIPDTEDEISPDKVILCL


Molecular target: T1, CRBN, Q96SW2
Experiment: log2 fold change of degron read counts, EGFP-low vs EGFP+ sorted cells (limma voom), compound-induced degradation; higher = more compound-induced degradation of the degron-EGFP fusion; degrons are variants of IKZF1/3 zinc finger 2; compound dose not given here
Settings: Jurkat, 18 h
Experimental: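 Pooled library of 8380 IKZF3 ZF2 degron mutants (positions 146-167 varied within the IKZF3 130-189 degron; only the varied core is printed, flanks not printed) fused to EGFP with IRES-mCherry, lentivirally expressed in Jurkat cells. mCherry+ cells were treated with one IMiD compound for 18 h (dose not stated) and FACS-sorted into EGFP-low and EGFP+ populations. Degron sequences were counted by NGS, and log2FC (EGFP-low vs EGFP+) was estimated by limma voom over 3 biological replicates.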

[1] = compound: compound 19 (5-tert-butyl-thalidomide)
[2] = compound: compound 22 (5-morpholino-thalidomide)
[3] = compound: compound 33 (diphenyl IMiD analogue)
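Note: pooled lentiviral library of zinc finger degron-EGFP fusions in mCherry-positive Jurkat cells, FACS-sorted after compound exposure, with degron abundance counted by next-generation sequencing.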

Sequence | log2 fold change of degron read counts [1] | log2 fold change of degron read counts [2] | log2 fold change of degron read counts [3] | log2 fold change of degron read counts (compound: thalidomide)
FSCDVCGAEFTQKGNLLRHIKL [46F_47S_49D_50V_52G_53A_54E_55F_67L_, Q9UKT9] | -0.733 | -1.36 | -1.13 | -1.96
FNCNICGANFTQKGNLLRHIKL [46F_47N_49N_50I_52G_53A_54N_55F_67L_, Q9UKT9] | 0.662 | -0.0154 | -0.393 | -0.94
FGCDQCGARFTQKGNLLRHIKL [46F_47G_49D_50Q_52G_53A_54R_55F_67L_, Q9UKT9] | -1.28 | -2.53 | -2.52 | -1.78
FKCEICGRWFTQKGNLLRHIKL [46F_47K_49E_50I_52G_53R_54W_55F_67L_, Q9UKT9] | -2.8 | -3.25 | -3.01 | -2.58
FWCNQCGRHFTQKGNLLRHIKL [46F_47W_49N_50Q_52G_53R_54H_55F_67L_, Q9UKT9] | -1.56 | -1.46 | -1.56 | -1.55
FACPQCGAVFTQKGNLLRHIKL [46F_47A_49P_50Q_52G_53A_54V_55F_67L_, Q9UKT9] | 0.29 | -1.36 | -0.148 | -1.43
FVCPICGHGFTQKGNLLRHIKL [46F_47V_49P_50I_52G_53H_54G_55F_67L_, Q9UKT9] | -2.33 | -2.2 | -1.88 | -0.905
FLCEQCGAEFTQKGNLLRHIKL [46F_47L_49E_50Q_52G_53A_54E_55F_67L_, Q9UKT9] | -2.34 | -3.65 | -2.09 | -1.63
FQCPQCGAYFTQKGNLLRHIKL [46F_47Q_49P_50Q_52G_53A_54Y_55F_67L_, Q9UKT9] | -1.88 | -1.45 | -0.995 | 1.25
LTCPICGFVCTQKGNLLRHIKL [46L_47T_49P_50I_52G_53F_54V_55C_67L_, Q9UKT9] | 0.397 | 1.59 | 2.08 | 2.24
LYCPICGFVCTQKGNLLRHIKL [46L_47Y_49P_50I_52G_53F_54V_55C_67L_, Q9UKT9] | 3.29 | 3.49 | 2.29 | 1.2
LGCPICGFVCTQKGNLLRHIKL [46L_47G_49P_50I_52G_53F_54V_55C_67L_, Q9UKT9] | 3.04 | 1.82 | 1.33 | 0.747
LMCPICGFVCTQKGNLLRHIKL [46L_47M_49P_50I_52G_53F_54V_55C_67L_, Q9UKT9] | -0.234 | 0.389 | 2.08 | 1.67
LQCPICGFVCTQKGNLLRHIKL [46L_47Q_49P_50I_52G_53F_54V_55C_67L_, Q9UKT9] | 0.325 | 2.16 | 1.88 | 3.76
LCCPICGFVCTQKGNLLRHIKL [46L_47C_49P_50I_52G_53F_54V_55C_67L_, Q9UKT9] | 1.01 | 1.57 | 2.59 | 2.1
FICNICGADFTQKGNLLRHIKL [46F_47I_49N_50I_52G_53A_54D_55F_67L_, Q9UKT9] | -2.47 | -1.85 | -1.03 | -0.92
FTCDVCGAIFTQKGNLLRHIKL [46F_47T_49D_50V_52G_53A_54I_55F_67L_, Q9UKT9] | -2.2 | -1.5 | -0.885 | -0.951
FACEICGRYFTQKGNLLRHIKL [46F_47A_49E_50I_52G_53R_54Y_55F_67L_, Q9UKT9] | 1.02 | -1.33 | -1.87 | -1.22
FSCPICGADFTQKGNLLRHIKL [46F_47S_49P_50I_52G_53A_54D_55F_67L_, Q9UKT9] | 1.3 | 0.182 | 1.52 | 0.227
FGCPICGAMFTQKGNLLRHIKL [46F_47G_49P_50I_52G_53A_54M_55F_67L_, Q9UKT9] | 3.33 | 2.19 | 1.89 | 0.606
FYCPICGAMFTQKGNLLRHIKL [46F_47Y_49P_50I_52G_53A_54M_55F_67L_, Q9UKT9] | 2.65 | 2.73 | 2.02 | 0.0372
FVCPICGAMFTQKGNLLRHIKL [46F_47V_49P_50I_52G_53A_54M_55F_67L_, Q9UKT9] | -0.498 | 1.33 | 1.86 | 1.85
FQCPICGADFTQKGNLLRHIKL [46F_47Q_49P_50I_52G_53A_54D_55F_67L_, Q9UKT9] | 0.457 | 1.55 | 2.48 | 3.81
FHCPICGAMFTQKGNLLRHIKL [46F_47H_49P_50I_52G_53A_54M_55F_67L_, Q9UKT9] | 1.97 | 1.9 | 1.34 | 0.306
FSCPICGAMFTQKGNLLRHIKL [46F_47S_49P_50I_52G_53A_54M_55F_67L_, Q9UKT9] | 1.66 | 1.01 | 1.5 | 0.771
FQCPICGAMFTQKGNLLRHIKL [46F_47Q_49P_50I_52G_53A_54M_55F_67L_, Q9UKT9] | -0.249 | 2.56 | 2.51 | 3.62
FVCPICGADFTQKGNLLRHIKL [46F_47V_49P_50I_52G_53A_54D_55F_67L_, Q9UKT9] | -1.19 | 1.3 | 1.21 | 1.95
FGCNICGACFTQKGNLLRHIKL [46F_47G_49N_50I_52G_53A_54C_55F_67L_, Q9UKT9] | 1.07 | 2.09 | 1.61 | 0.355
